PubChem BioAssay (NCATS)
Activity calls are given as the source filed them. A call without a number means that no potency is given here. Calls come from the whole dose curve; as a rule, active = well fitted inhibition curve with a large enough effect; inconclusive = small, poorly fitted or top-dose-only effect; inactive = flat fitted curve, though single readings scatter.

molecular target: Phosphoglycerate kinase, glycosomal (Trypanosoma brucei brucei) (UniProt P07378); experiment: qHTS Validation Assay to Find Inhibitors of Phosphoglycerate Kinase (AID 504547); settings: enzymatic PGK inhibition, coupled luminescence read-out; series mostly up to 57.5 µM
Description: NIH Molecular Libraries Probe Production Network [MLPCN]
NIH Chemical Genomics Center [NCGC]
PI Name: Malcolm Walkinshaw, University of Edinburgh
Several species of the Trypanosomatidae family of parasitic protozoans cause a spectrum of diseases
throughout the tropical and subtropical world. Sleeping sickness, caused by two subspecies of Trypanosoma brucei, is endemic to areas of sub-Saharan Africa, while Chagas disease, a manifestation of Trypanosoma cruzi infection, is prevalent throughout Central and South America. In addition, many species of Leishmania are responsible for a range of cutaneous and visceral diseases, causing ulcers, destructive lesions and kalaazar, a lethal infection of the viscera. Collectively, these organisms infect 30 million people worldwide (~500 million live in endemic areas), and account for ~130,000 deaths annually. Given their debilitating and prevalent nature, trypanosomatid parasites impose a heavy medical, economic and social burden on entire populations, primarily in the developing world. The problem is further exacerbated by the fact that existing treatments have progressed little in the past 50 years, and current drugs show high toxicity and poor efficacy.
Blood-stream stages of T. brucei are entirely dependent on glycolysis as a source of ATP, and the tricarboxylic acid cycle and oxidative phosphorylation are both repressed. Glycolysis in axenically cultured T. cruzi, representing the intracellular pathogenic stage, is also essential for these parasites. […] Previous studies have shown that the glycolytic enzyme, phosphoglycerate kinase (PGK), is a viable target for drugs to kill these parasites.
NCGC Assay Protocol Summary:
Briefly, 3ul of substrate/PGK buffer (columns 1,2,5-48) are dispensed into Greiner white solid bottom 1536-well assay plates; columns 3-4 receive only TEA buffer as 0x PGK controls. Compounds are then transferred via Kalypsys pin tool equipped with 1536-pin array (10nl slotted pins, V&P Scientific, San Diego, CA). Following addition of compound, 1ul of GAPDH (100nM final concentration, all columns) is added to initiate the reaction (this upstream coupling enzyme is necessary for in-well production of PGK substrate, 1,3-bisphosphoglycerate (1,3-BPG), which is unstable and not commercially available). The plates are then incubated at room temperature for 60 minutes. Kinase-Glo Plus reagent is added (2ul) and plates incubated for 10 minutes, before being transferred to a ViewLux high-throughput CCD imager (PerkinElmer) wherein single end-point measurements of luminescence are acquired using a clear filter. All reagents are diluted in an assay buffer consisting of 100mM TEA (pH 7.6), 5mM MgCl2 and 0.01% Tween-20.
Potency is the fitted concentration of half-maximal effect.

Chain of Phosphoglycerate kinase, glycosomal (Trypanosoma brucei brucei) (P07378 whole entry, looked up): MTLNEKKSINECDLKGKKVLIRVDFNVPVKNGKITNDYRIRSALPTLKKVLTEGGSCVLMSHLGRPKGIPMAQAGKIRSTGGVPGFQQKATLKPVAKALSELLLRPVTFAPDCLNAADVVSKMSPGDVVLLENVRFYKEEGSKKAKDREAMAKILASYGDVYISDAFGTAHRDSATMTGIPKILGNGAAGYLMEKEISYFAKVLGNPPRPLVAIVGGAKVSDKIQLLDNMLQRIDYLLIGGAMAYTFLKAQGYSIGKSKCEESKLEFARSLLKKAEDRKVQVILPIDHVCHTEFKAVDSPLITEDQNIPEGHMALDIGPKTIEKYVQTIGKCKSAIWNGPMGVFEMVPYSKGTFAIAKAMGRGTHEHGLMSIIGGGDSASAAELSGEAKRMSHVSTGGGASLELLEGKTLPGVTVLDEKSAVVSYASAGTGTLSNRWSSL

SMILES | Potency
CN1CC[C@@]2(C)c3cc(O)ccc3N(C)C12 (stereo not given in full) | inactive
NC(C(=O)O)c1cc(=O)[nH]o1 (stereo not given) | inactive
OC1CCCCC1N1CCC(c2ccccc2)CC1 (stereo not given) | inactive
COc1ccc(CNC(=O)/C=C/c2ccc3[nH]cc(CCN(C)C)c3c2)cc1 | inactive
C=CCN1CC[C@]23c4c5ccc(O)c4O[C@@H]2/C(=N/N=C2\CC[C@@]4(O)C6Cc7ccc(O)c8c7[C@@]4(CCN6CC=C)[C@@H]2O8)CC[C@@]3(O)C1C5 | inactive
CC(N)[C@H](O)c1ccc(O)c(O)c1 (stereo not given in full) | 7.57 µM (active)
O=[N+]([O-])/C=C/c1ccc2c(c1)OCO2 | inactive
CN1CCc2cc(O)cc3c2[C@H]1Cc1ccc(O)c(O)c1-3 | inactive
COc1ccc2c(c1O)-c1cccc3c1[C@@H](C2)N(C)CC3 | inactive
N=C(N)c1ccc(CS(=O)(=O)F)cc1 | inactive
NCC(CP(=O)(O)O)c1ccc(Cl)cc1 (stereo not given) | inactive
C[N+]1(C)CCc2cc3c(cc2[C@H]1[C@@H]1OC(=O)c2c1ccc1c2OCO1)OCO3 | inactive
CC(N)Cc1c[nH]c2ccc(OCc3cccs3)cc12 (stereo not given) | inactive
CC(C)NP(=O)(NC(C)C)OP(=O)(NC(C)C)NC(C)C | inactive
CCN1C[C@@]2(COC)C3[C@@H](OC)C4[C@@H]1C3([C@@H]1C[C@]3(O)[C@H](OC(=O)c5ccccc5)[C@@H]1[C@]4(OC(C)=O)[C@@H](O)[C@@H]3OC)[C@H](OC)C[C@H]2O | inactive
CCCN1CCC[C@@H](c2cccc(O)c2)C1 | inactive
c1ccc2cc(CC3=NCCN3)ccc2c1 | inactive
C=CCN1CC[C@]23c4c5ccc(O)c4O[C@H]2/C(=N/NC(=O)c2ccccc2)CC[C@@]3(O)[C@H]1C5 | inactive
Ic1ccccc1CNC1C2CCN(CC2)C1C(c1ccccc1)c1ccccc1 (stereo not given) | inactive
Oc1ccc2c3c1O[C@H]1c4[nH]c5ccccc5c4C[C@@]4(O)C(C2)N(CC2CC2)CCC314 (stereo not given in full) | inactive

SMILES | Potency
Clc1ccc(N2CC3CCC(C2)N3)nn1 | inactive
NC(Cc1ccc(N(CCCl)CCCl)cc1)C(=O)O (stereo not given) | inactive
NC(=O)c1ccc(OCC(O)CN2CC=C(c3ccc(F)cc3)CC2)cc1 (stereo not given) | inactive
Cc1cc([C@@H]2CCCN2C)on1 | inactive
CN1CC[C@@]2(C)c3cc(OC(=O)Nc4ccccc4)ccc3N(C)[C@@H]12 | inactive
Cc1c2ccncc2c(C)c2c1[nH]c1ccccc12 | inactive
COc1ccc2c(c1)c(CCN1CCOCC1)c(C)n2C(=O)c1cccc(Cl)c1Cl | inactive
NNC(=O)c1ccc(O)cc1 | inactive
CCCN(CCC)C1CCc2cccc(O)c2C1 (stereo not given) | inactive
CC12NC(Cc3ccccc31)c1ccccc12 (stereo not given) | inactive
C=CCN1C[C@@H](C)N([C@H](c2ccc(C(=O)N(CC)CC)cc2)c2cccc(OC)c2)C[C@@H]1C | inactive
CC(N)Cc1c[nH]c2ccc(O)cc12 (stereo not given) | inactive
CCCCCCCCCCCCCC(=O)O[C@@H]1[C@@H](C)[C@@]2(O)[C@@H](C=C(CO)C[C@@]3(O)C(=O)C(C)=C[C@@H]23)C2C(C)(C)[C@@]21OC(C)=O (stereo not given in full) | inactive
CCCn1c(=O)c2[nH]c(C3CCCC3)nc2n(CCCOC(=O)c2ccc(S(=O)(=O)F)cc2)c1=O | inactive
C[C@H](Cc1ccc2c(c1)OC(C(=O)O)(C(=O)O)O2)NC[C@H](O)c1cccc(Cl)c1 | inactive
C[N+]1(C)C2CCC1CC(OC(=O)c1c[nH]c3ccccc13)C2 (stereo not given) | inactive
CCCN1CCc2cc(O)cc3c2[C@H]1Cc1ccc(O)c(O)c1-3 | inactive
CN1C2CCC1CC(OC(c1ccccc1)c1ccccc1N)C2 (stereo not given) | inactive
CCCN1CCc2cccc3c2[C@H]1Cc1ccc(O)c(O)c1-3 | inactive
NCCc1ccc(S(=O)(=O)F)cc1 | inactive
